From PubChem BioAssay
TDP1 cell CPT = growth inhibition of DT40 Tdp1-/-;hTDP1 cells with camptothecin (screen for TDP1 inhibitors); Potency, µM (doses to about 46.2 µM), for the others: at the top dose activity change, negative = growth inhibition, most hits filed as inhibitors; actives 12% (n = 420,000); chicken DT40 Tdp1-/-;hTDP1 cells + 20 nM CPT, ATP luminescence, 48 h; also: potency is read from the fitted curve at half-maximal effect; nearly all actives have a fitted effect of over 55% in size
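Cell growth measured by CellTiter-Glo luminescence after a minimum 48 h, 37 C compound exposure with 20 nM CPT in Tdp1-knockout DT40 cells stably expressing hTDP1, seeded 400/well; qHTS titration format.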
IL-1B inflam inh = blocks inflammasome-driven IL-1 beta release. THP-1 LPS/ATP IL-1B secretion, AlphaLISA, 16 h; active compounds read low. activity change, % at 57.5 µM. actives 4.7% (n = 360,000). AID 743279; in the data active = activity change below about -50%; inconclusive = mostly about -30% to -49%
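THP-1 cells pretreated 1 hr with compounds (up to 57.5 uM final), then stimulated with LPS (250 ng/mL final) plus ATP (1.25 mM final); secreted IL-1B measured by AlphaLISA after 16 hr, decreased signal indicating inhibition.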
HT1080-NT tox = kills 2HG-producing HT-1080-NT fibrosarcoma cells. HT-1080-NT fibrosarcoma viability, CellTiter-Glo ATP luminescence, 48 h. Potency, µM (top dose mostly 46.1 µM), without a hit: at the top dose activity, negative = less viability, hits mostly cytotoxic. actives 1.6% (n = 360,000). AID 686970;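 also: NT is the 2HG producing partner of a matched IDH1 knockdown line; potency is read from the fitted curve at half-maximal effect; 0% = DMSO-treated cells and -100% = media-only wells without cells; nearly all actives have a fitted effect of over 55% in size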
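HT-1080-NT; 750 cells/well; 5% FBS RPMI; 48 h compound, 37 degrees C; CellTiter-Glo luminescence; curve fitting and curve-class assignment.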
HT1080 IDH1KD tx = toxicity to HT-1080 IDH1 knockdown cells (counter line); HT-1080 IDH1 knockdown viability, ATP luminescence, 48 h; Potency, µM (series often up to 46.1 µM), without a hit: top-dose activity, negative = toxicity, hits mostly cytotoxic; actives 2% (n = 360,000);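 also: potency is read from the fitted curve at half-maximal effect; 0% = DMSO wells and -100% = cell-free medium wells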
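Luminescent ATP read-out (CellTiter-Glo, 10 min at room temperature) after 48 h compound exposure at 37 °C gave viability of IDH1-knockdown HT-1080 cells. Activity was normalised to DMSO and cell-free wells, then fitted as concentration-response curves.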
DT40 TDP1 no CPT = qHTS for Inhibitors of human tyrosyl-DNA phosphodiesterase 1 (TDP1): qHTS in cells in absence of CPT; actives 15% (n = 420,000); AID 686978, 2013; DT40 Tdp1-/- hTDP1 cells, no CPT, ATP luminescence, 48 h; Potency, µM (series often up to 46.2 µM), for inactives: top-dose activity change, negative = growth inhibition, most hits filed as inhibitors; also: potency is read from the fitted curve at half-maximal effect; nearly all actives have a fitted effect of over 55% in size
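Compound effects on proliferation are scored in DT40 Tdp1-/-;hTDP1 cells in the absence of CPT. ATP levels (CellTiter-Glo luminescence) are recorded after a ≥48 hr, 37 °C incubation.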
Numbers without * were called inactive; ? = inconclusive; . = no result given; [ ] = dose if it differs, or a comment. Rows were chosen to be rich in hits. Some 19% of all compounds tested hit in one or more screens of this group. Unless noted, calls follow the shape of the dose curve; as a rule, active = well fitted curve in the direction sought with a large enough effect; inconclusive = small, poorly fitted or top-dose-only effect, or another doubt; inactive = no such curve, though single readings can be large; an effect the other way counts as inactive or inconclusive. Unless noted, % is scaled to controls: 0 for no effect and ±100 for the full control effect.

SMILES	TDP1 cell CPT	IL-1B inflam inh	HT1080-NT tox	HT1080 IDH1KD tx	DT40 TDP1 no CPT
CN(CC(=O)Nc1ccccc1C(F)(F)F)C(=O)c1cc2c(s1)CCCCC2	?	19	-4%	-18%	?
S=C(NCCC(c1ccccc1)c1ccccc1)Nc1ccc(Cl)cc1	?	-92*	?	?	?
CC(=O)N[C@@H](C)c1nc2ccccc2n1CCCN1CCN(c2nc(-c3ccc(C)cc3)cs2)CC1	1µM*	11	-17%	-12%	1µM*
CCc1cc(=O)n2[nH]c(C)c(-c3ccc(OC)cc3)c2n1	-7%	-7	0%	3%	-30%
N#Cc1ccc(-c2nc3ccc(Cl)cn3c2Cc2ccccc2)cc1	21µM*	-14	-7%	-12%	?
N#CC1=C(N)NC(SCc2ccc(F)cc2)=C(C#N)C12CCCCC2	23µM*	-9	21µM*	23µM*	26µM*
Cc1cc(C(=O)NC2CCCc3c2cnn3-c2ccc(C(C)(C)C)cc2)nn1C (configuration not stated)	8.2µM*	5	13µM*	-16%	16µM*
CC(=O)Nc1ccc(C(=O)Nc2ccc(S(=O)(=O)N3CCOCC3)cc2)cc1	-3%	3	-1%	3%	9%
O=C(Nc1ccccc1)C1=C[C@H](c2csc3ccccc23)C[C@H](OCCCCO)O1	?	-29	-19%	-20%	?
CCN1CCN(S(=O)(=O)c2ccc(C(=O)Nc3sc4c(c3C(N)=O)CCN(CC)C4)cc2)CC1	?	-14	-8%	-13%	-18%
COc1cc(OC)cc(C(=O)Nc2ccc(Nc3ccccc3)cc2)c1	21µM*	-24	-9%	-10%	?
CCOc1cc(/C=N\Nc2ncc(F)c(N3CCOCC3)n2)ccc1Oc1nc(Cl)ncc1F	5.2µM*	-83*	?	?	1.8µM*
Cc1ccc(N2CCN(c3c(CN4CCCC4)c(=O)oc4ccccc34)CC2)c(C)c1	16µM*	.	.	.	?
CCCNC(=O)C1(C)CCCN(Cc2ccc(Cl)cc2)C1 (configuration not stated)	?	0	25%	24%	?
Cc1ccc(S(=O)(=O)N2CCN(C(=O)c3cc(S(=O)(=O)N4CCOCC4)ccc3Cl)CC2)c(C)c1	18µM*	-13	-6%	-28%	16µM*
N=c1n(CC(=O)c2cccc([N+](=O)[O-])c2)c2ccccc2n1Cc1ccccc1	16µM*	-104*	-23%	?	21µM*
O=P(O)(O)OCC(O)CO (configuration not stated)	-10%	.	.	.	0%
CC(C)n1c(CSCc2ccc(Cl)cc2Cl)n[nH]c1=S	-25%	21	-14%	-2%	?
O=C(Nc1ccc(Br)cn1)c1cccc2ccccc12	2.1µM*	-9	2.9µM*	5.8µM*	2.1µM*
CSc1ccc(-c2nc3cccc(C)n3c2Nc2ccc(Cl)cc2)cc1	9.2µM*	.	.	.	7.3µM*
Cc1ccc(NS(=O)(=O)c2ccc(OCC(=O)NCc3ccco3)cc2)cc1	18µM*	-20	-7%	-3%[9.24 µM]	?
Cc1ccc(NC(=O)C2CC(O)CN2C(=O)OCc2ccccc2)cc1C (configuration not stated)	8%	-4	8%	0%	6%
COc1ccc(N2C(=O)CC(Sc3nnnn3-c3ccc(F)cc3)C2=O)cc1 (configuration not stated)	1.5µM*	-16	16µM*	4.1µM*	2.9µM*
Cc1ccccc1OCCn1c(=S)[nH]c2ccccc21	?	3	-28%	?	?
O=C(O)CN1CCN(Cc2cccc(Cl)c2)C1=O	-4%	1	7%	8%	2%
CCCC(C)C(=O)Nc1nc(C)c(-c2csc(Nc3ccccc3OC)n2)s1 (configuration not stated)	16µM*	3	2%	0%	23µM*
